# Test results taken from PubChem BioAssay.
# Where “and” joins values, the source holds several entries; their conditions need not be identical. Equal values may be shown once. Results filed as inconclusive are left out. Calls of active or inactive are those of the source.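 Rule for the calls, unless noted: active = compounds whose cell count with miR-34 switched on is under 0.7 times the count with it off; inactive = the rest.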
# Legend:
# [1] = EMT-state selective cytotoxicity in co-culture – imaging, PC-3E GFP, TEM4-18 mCherry, primary screen (AID 1345086;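 active = compounds killing one labelled cell type while sparing the other, by normalised counts and ratio limits, not self-fluorescent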;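 for all read-outs here: cells exposed to compound for 72 h before imaging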;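 for red/green cell ratio (normalised): normalised mesenchymal count divided by normalised epithelial count so high means epithelial killing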); conditions: PC-3E GFP / TEM4-18 mCherry co-culture, imaging cell counts, at 1 µM; for red/green cell ratio (normalised): actives lie on both sides, counts scaled to control wells, 1 = unselective
# [2] = viability loss in pontine glioma line – cell-based, SU-DIPG-XVII, MIPE5.0, CellTiter-Glo, qHTS, dose response (AID 1347060; cut-off not given, nearly all actives have AC50 up to about 26 µM); conditions: CellTiter-Glo ATP luminescence
# [3] = viability loss in pontine glioma line – cell-based, JHH-DIPG-1, MIPE4.0, CellTiter-Glo, qHTS, dose response (AID 1347062; cut-off not given, nearly all actives have AC50 up to about 27 µM;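 for AC50: cells exposed to compound for two days before readout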); conditions: JHH-DIPG-1 viability, CellTiter-Glo ATP luminescence
# [4] = viability loss in pontine glioma line – cell-based, SU-DIPG-XIII, MIPE5.0, CellTiter-Glo, qHTS, dose response (AID 1347064; cut-off not given, nearly all actives have AC50 up to about 23 µM;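 for AC50: cells exposed to compound for 48 hours before the viability read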); conditions: CellTiter-Glo ATP luminescence
# [5] = viability loss in pontine glioma line – cell-based, SU-DIPG-XXV, MIPE5.0, CellTiter-Glo, qHTS, dose response (AID 1347065; cut-off not given, nearly all actives have AC50 up to about 26 µM;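 note: cells exposed to compound for 48 hours before ATP readout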); conditions: CellTiter-Glo ATP luminescence
# [6] = growth inhibition of DIPG cells – cell-based, MIPE4.0 library, CellTiter-Glo luminescence, qHTS (AID 1347066; cut-off not given, nearly all actives have AC50 up to about 30 µM;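 note: cells exposed to compound for 48 hours before readout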); conditions: SU-DIPG-VI viability, CellTiter-Glo ATP luminescence
# [7] = JHH-DIPG-1 glioma cell viability, MIPE5.0 library, CellTiter-Glo luminescence, qHTS (AID 1347067; cut-off not given, nearly all actives have AC50 up to about 26 µM;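 note: cells exposed to compound for 48 hours before readout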); conditions: JHH-DIPG-1 glioma viability, CellTiter-Glo ATP luminescence
# [8] = growth inhibition of DIPG cells – cell-based, MIPE5.0 library, qHTS (AID 1347068; cut-off not given, nearly all actives have IC50 up to about 30 µM); conditions: SU-DIPG-XXV viability
# [9] = viability loss with induced miR-34 in A549 – imaging, A549 dox-inducible miR-34, nuclei and caspase counts, primary screen (AID 1347080); conditions: A549 miR-34 inducible, Hoechst nuclei count, 48 h
# [10] = MELAS cybrid and Rieske KO viability enhancers – cell-based, MELAS cybrids, Rieske KO mouse fibroblasts, CellTiter-Glo, primary screen (AID 1508586;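 active = mean z-score across replicates of 1.96 or higher in either the MELAS or the Rieske mutant cell line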;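 note: z relative to plate mean and SD of compound and empty wells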); conditions: low glucose
# [11] = measured here: epithelial PC-3E GFP cell survival
# [12] = measured here: mesenchymal TEM4-18 mCherry cell survival
# [13] = stronger effect = lower value, cell number ratio, induced over uninduced
# [14] = measured here: relative caspase fold change +Dox/-Dox
# [15] = measured here: total cells with miR-34 induction, stronger effect = lower value
# [16] = measured here: total cells without miR-34 induction
# [17] = MELAS cybrid survival, CellTiter-Glo 48 h, stronger effect = higher value
# [18] = Rieske KO mouse fibroblast survival, CellTiter-Glo 72 h
structure (smiles),measurement,setting,value
CCCc1cc(C(N)=S)ccn1,red/green cell ratio (normalised),[1],0.84 (inactive)
same,normalised cell number,[1]; [11],1.14
same,normalised cell number,[1]; [12],0.96
same,outcome,[2],inactive
same,outcome,[3],inactive
same,outcome,[4],inactive
same,outcome,[5],inactive
same,outcome,[6],inactive
same,outcome,[7],inactive
same,outcome,[8],inactive
same,fold change,[9]; [13],0.877 (inactive) and 0.879 (inactive)
same,fold change,[9]; [14],0.726 and 1.06
same,cell count,[9]; [15],7890 and 9370
same,cell count,[9]; [16],8990 and 10700
same,z-score,[10]; [17],-0.334 (inactive) and 1.02 (inactive) and 0.566 (inactive)
same,z-score,[10]; [18],-0.0512 and 0.419 and 0.177
COc1cnc(NS(=O)(=O)c2ccc(N)cc2)nc1,red/green cell ratio (normalised),[1],1.15 (inactive)
same,normalised cell number,[1]; [11],0.87
same,normalised cell number,[1]; [12],0.99
same,AC50,[3],2.96 µM (active)
same,fold change,[9]; [13],0.943 (inactive) and 0.91 (inactive) and 0.881 (inactive)
same,fold change,[9]; [14],1.15 and 0.841 and 2.64
same,cell count,[9]; [15],9880 and 7410 and 11400
same,cell count,[9]; [16],10500 and 8140 and 12900
same,z-score,[10]; [17],-0.122 (inactive) and -0.879 (inactive)
same,z-score,[10]; [18],-1.17 and -0.837
Oc1c(I)cc(I)c2cccnc12,red/green cell ratio (normalised),[1],1.31 (inactive)
same,normalised cell number,[1]; [11],1.01
same,normalised cell number,[1]; [12],1.32
same,fold change,[9]; [13],0.894 (inactive)
same,fold change,[9]; [14],1.48
same,cell count,[9]; [15],10900
same,cell count,[9]; [16],12200
CC(=O)Oc1cccc(O)c1,red/green cell ratio (normalised),[1],1.21 (inactive)
same,normalised cell number,[1]; [11],1.1
same,normalised cell number,[1]; [12],1.33
same,fold change,[9]; [13],0.87 (inactive)
same,fold change,[9]; [14],5.2
same,cell count,[9]; [15],11300
same,cell count,[9]; [16],13000
Cc1cc(C(C)(C)C)c(O)c(C(C)(C)C)c1,red/green cell ratio (normalised),[1],0.93 (inactive)
same,normalised cell number,[1]; [11],1.01
same,normalised cell number,[1]; [12],0.94
same,fold change,[9]; [13],0.871 (inactive)
same,fold change,[9]; [14],0.986
same,cell count,[9]; [15],10700
same,cell count,[9]; [16],12300
C=CCc1ccc(O)c(OC)c1,red/green cell ratio (normalised),[1],1.2 (inactive)
same,normalised cell number,[1]; [11],0.95
same,normalised cell number,[1]; [12],1.13
same,fold change,[9]; [13],0.949 (inactive)
same,fold change,[9]; [14],0.583
same,cell count,[9]; [15],11000
same,cell count,[9]; [16],11600
COc1ccc(C2C(=O)c3ccccc3C2=O)cc1,red/green cell ratio (normalised),[1],0.84 (inactive)
same,normalised cell number,[1]; [11],1.14
same,normalised cell number,[1]; [12],0.96
same,fold change,[9]; [13],0.879 (inactive)
same,fold change,[9]; [14],2.05
same,cell count,[9]; [15],11100
same,cell count,[9]; [16],12700
OCc1ccccc1O,red/green cell ratio (normalised),[1],1.09 (inactive)
same,normalised cell number,[1]; [11],0.88
same,normalised cell number,[1]; [12],0.96
same,fold change,[9]; [13],0.861 (inactive)
same,fold change,[9]; [14],4.19
same,cell count,[9]; [15],10600
same,cell count,[9]; [16],12400
Oc1cccc(O)c1,red/green cell ratio (normalised),[1],1.34 (inactive)
same,normalised cell number,[1]; [11],0.71
same,normalised cell number,[1]; [12],0.95
same,fold change,[9]; [13],0.918 (inactive)
same,fold change,[9]; [14],2.54
same,cell count,[9]; [15],12000
same,cell count,[9]; [16],13100
CCCCCCc1ccc(O)cc1O,red/green cell ratio (normalised),[1],0.84 (inactive)
same,normalised cell number,[1]; [11],1.14
same,normalised cell number,[1]; [12],0.96
same,fold change,[9]; [13],0.901 (inactive)
same,fold change,[9]; [14],1.55
same,cell count,[9]; [15],11000
same,cell count,[9]; [16],12200
CCOC(N)=O,red/green cell ratio (normalised),[1],1.16 (inactive)
same,normalised cell number,[1]; [11],0.95
same,normalised cell number,[1]; [12],1.1
same,fold change,[9]; [13],0.875 (inactive)
same,fold change,[9]; [14],3.55
same,cell count,[9]; [15],11200
same,cell count,[9]; [16],12800
CN1CCN(c2cc3c(cc2F)c(=O)c(C(=O)O)cn3-c2ccc(F)cc2)CC1,red/green cell ratio (normalised),[1],1.21 (inactive) and 1.18 (inactive)
same,normalised cell number,[1]; [11],0.99 and 0.72
same,normalised cell number,[1]; [12],1.2 and 0.85
same,fold change,[9]; [13],0.87 (inactive)
same,fold change,[9]; [14],0.995
same,cell count,[9]; [15],6840
same,cell count,[9]; [16],7860
O=C(O)c1ccc(S(=O)(=O)N(Cl)Cl)cc1,red/green cell ratio (normalised),[1],0.95 (inactive)
same,normalised cell number,[1]; [11],1.13
same,normalised cell number,[1]; [12],1.08
same,fold change,[9]; [13],0.899 (inactive)
same,fold change,[9]; [14],0.716
same,cell count,[9]; [15],11500
same,cell count,[9]; [16],12800
COc1ccc(-c2cc(C(F)F)nn2-c2ccc(S(N)(=O)=O)cc2)cc1F,red/green cell ratio (normalised),[1],0.98 (inactive)
same,normalised cell number,[1]; [11],1.12
same,normalised cell number,[1]; [12],1.1
same,fold change,[9]; [13],0.791 (inactive)
same,fold change,[9]; [14],2.48
same,cell count,[9]; [15],10300
same,cell count,[9]; [16],13000
CO/N=C1\CN(c2nc3c(cc2F)c(=O)c(C(=O)O)cn3C2CC2)CC1CN (stereo not drawn),red/green cell ratio (normalised),[1],0.94 (inactive)
same,normalised cell number,[1]; [11],1.32
same,normalised cell number,[1]; [12],1.24
same,fold change,[9]; [13],0.847 (inactive)
same,fold change,[9]; [14],1.93
same,cell count,[9]; [15],10700
same,cell count,[9]; [16],12600
CCC(=O)O[C@H]1[C@H](O[C@@H]2[C@@H](C)[C@H](O[C@H]3C[C@@](C)(OC)[C@@H](O)[C@H](C)O3)[C@@H](C)C(=O)O[C@H](CC)[C@@](C)(O)[C@H](O)[C@@H](C)C(=O)[C@H](C)C[C@@]2(C)O)O[C@H](C)C[C@@H]1N(C)C,red/green cell ratio (normalised),[1],1.04 (inactive)
same,normalised cell number,[1]; [11],1.08
same,normalised cell number,[1]; [12],1.12
same,fold change,[9]; [13],0.893 (inactive)
same,fold change,[9]; [14],3.7
same,cell count,[9]; [15],11600
same,cell count,[9]; [16],12900
Cc1cccc(C(=O)O)c1O,red/green cell ratio (normalised),[1],1 (inactive)
same,normalised cell number,[1]; [11],0.79
same,normalised cell number,[1]; [12],0.79
same,fold change,[9]; [13],0.963 (inactive)
same,fold change,[9]; [14],0.915
same,cell count,[9]; [15],8670
same,cell count,[9]; [16],9000
CC(=O)N(O)CCCCCNC(=O)CCC(=O)N(O)CCCCCNC(=O)CCC(=O)N(O)CCCCCN,red/green cell ratio (normalised),[1],1.51 (inactive)
same,normalised cell number,[1]; [11],1.1
same,normalised cell number,[1]; [12],1.67
same,AC50,[4],7.42 µM (active)
same,AC50,[5],13.2 µM (active)
same,outcome,[8],inactive
same,fold change,[9]; [13],0.985 (inactive) and 0.882 (inactive) and 0.874 (inactive)
same,fold change,[9]; [14],1.2 and 0.413 and 4.36
same,cell count,[9]; [15],4610 and 9190 and 10300
same,cell count,[9]; [16],4680 and 10400 and 11800
same,z-score,[10]; [17],-0.752 (inactive) and -0.803 (inactive)
same,z-score,[10]; [18],-0.313 and -1.18
CC(=O)OCC(COC(C)=O)OC(C)=O,red/green cell ratio (normalised),[1],1.26 (inactive)
same,normalised cell number,[1]; [11],0.97
same,normalised cell number,[1]; [12],1.22
same,fold change,[9]; [13],0.85 (inactive)
same,fold change,[9]; [14],3.03
same,cell count,[9]; [15],10700
same,cell count,[9]; [16],12600
O=C(O)c1cc(O)c(O)c(O)c1,red/green cell ratio (normalised),[1],0.96 (inactive)
same,normalised cell number,[1]; [11],1.14
same,normalised cell number,[1]; [12],1.09
same,fold change,[9]; [13],0.943 (inactive)
same,fold change,[9]; [14],4.52
same,cell count,[9]; [15],11500
same,cell count,[9]; [16],12200
CN1CCCN=C1COC(=O)C(O)(c1ccccc1)C1CCCCC1 (stereo not drawn),red/green cell ratio (normalised),[1],1.18 (inactive)
same,normalised cell number,[1]; [11],1.21
same,normalised cell number,[1]; [12],1.43
same,fold change,[9]; [13],0.832 (inactive)
same,fold change,[9]; [14],3.67
same,cell count,[9]; [15],10300
same,cell count,[9]; [16],12400
Cc1cc(C)cc(OCC2CNC(=O)O2)c1 (stereo not drawn),red/green cell ratio (normalised),[1],1.5 (inactive)
same,normalised cell number,[1]; [11],0.43
same,normalised cell number,[1]; [12],0.64
same,fold change,[9]; [13],0.878 (inactive)
same,fold change,[9]; [14],2.33
same,cell count,[9]; [15],10800
same,cell count,[9]; [16],12400
NC(=O)NC(=O)Cc1ccccc1,red/green cell ratio (normalised),[1],1.02 (inactive)
same,normalised cell number,[1]; [11],1.19
same,normalised cell number,[1]; [12],1.21
same,fold change,[9]; [13],0.88 (inactive)
same,fold change,[9]; [14],0.863
same,cell count,[9]; [15],11800
same,cell count,[9]; [16],13400
